Source: PubChem BioAssay
Pf Dd2 inh – blocks in vitro growth of P. falciparum Dd2; P. falciparum Dd2 growth, SYBR Green, 72 h; Potency, µM (series often up to 28.9 µM), for inactives: at the top dose activity, negative = inhibition, actives largely listed as inhibitors; 120,000 compounds, 4.3% hits; AID 1347417; active = well fitted inhibition curve with a large enough effect;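 also: plate controls were DMSO vehicle for no effect and reference drug for full effect; nearly all actives have a fitted effect of over 65% in size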
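Readout: SYBR Green fluorescence, 485 nm excitation, 535 nm emission, after ~16 h lysis at 37C. Before that, Dd2-infected red cells (2.5% hematocrit) grew 72 h with compound, 29 uM top final concentration.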
* = called active by the depositor; i = inactive; [ ] = remark or other dose. Shown is part of a subset that was picked to be rich in hits. Potency is read from the fitted curve at half-maximal effect.

SMILES | Pf Dd2 inh
CN1C[C@H](NC(=O)NC2(c3ccccc3)CCOCC2)CCC[C@@H](C(=O)N(C)Cc2cccnc2)CC1=O | -0.6%
CCOc1ccc(NC(=O)Nc2cc3c(cc2N2CCCCC2)n(C)c(=O)n3C)cc1 | -14.7%
CCOCCCNc1nc2c(S(=O)(=O)c3ccc(CC)cc3)nnn2c2ccc(Cl)cc12 | -9.3%
O=C(NCCC1CCN(C(=O)Nc2ccc(F)cc2F)CC1)c1ccccc1 | -1.6%
O=c1[nH]c2cccnc2n1C1CC1 | -19.4%[44.1 µM]
Cc1cnc(CC2CCN(S(=O)(=O)c3ccccc3)CC2)n1Cc1ccccc1 | 0.562µM*
CCCCCC(=O)Nc1nc2c(s1)C[C@@H]1[C@](C)(CO)[C@H](O)CC[C@@]1(C)[C@@H]2CC(=O)O | 20.8%
Cc1cccc(OCCCCn2c(C3CC(=O)N(c4ccc(C)cc4C)C3)nc3ccccc32)c1 (stereo not given) | 11.2µM*
CC(C)OCCCNC(=O)C1Cn2cccc2C(=O)N1Cc1cccnc1 (stereo not given) | -12.8%
CCN(C(=O)c1cc2c(=O)oc3ccccc3c2s1)c1cccc(C(F)(F)F)c1 | -4.2%
N#Cc1cccc(NC(=S)N[C@H]2CO[C@H]3[C@@H]2OC[C@@H]3n2nnnc2Oc2ccc3c(c2)OCO3)c1 | -28.8%
CCCN1CCN(C(=O)Cn2ncc3c4ccccc4n(Cc4cccc(Cl)c4)c3c2=O)CC1 | 11.2µM*
CCn1cnnc1CC1CCN(C(=O)c2ccc(OC)cc2OC)C1 (stereo not given) | -17.9%
c1ccc(CN2CCNc3cc(-c4cccnc4)ncc3C2)cc1 | -12.4%[44.1 µM]
Cc1cccc(-c2noc([C@@H]3Cc4nc[nH]c4CN3Cc3ccc(C(=O)O)cc3)n2)c1 | i
CCN(CC)C(=O)C[C@@H]1c2nc(NC(=O)CC(C)(C)C)sc2C[C@@H]2[C@](C)(CO)[C@H](O)CC[C@]21C | i
C[C@]1(CO)[C@H]2Cc3sc(NC(=O)c4ccc(F)cc4)nc3[C@@H](CC(=O)N3CCOCC3)[C@]2(C)CC[C@H]1O | 10µM*
CN1CCC([C@@H]2CN(C(=O)c3nn(C)c4ccccc34)C[C@H]2C(N)=O)CC1 | 3.1%
Cc1ccc(CSC2=Nc3ccccc3C3=NC(CC(=O)NCc4cccs4)C(=O)N23)cc1 (stereo not given) | 3.16µM*
CNC(=O)CCc1ccnc(N2CCCC2)c1 | 17.2%
COc1ccc(-c2cc(C[C@@H]3C[C@H](NCc4ccncc4)C3(C)C)no2)cc1 | -16.4%[44.1 µM]
COc1ccc(-c2cn(C[C@H]3C[C@@H]4CCN3C[C@@H]4C(=O)N(C)C)nn2)cc1 | -11.9%[44.1 µM]
COc1ccc(NC(=O)N2C[C@@H]3C[C@H](C2)c2c(NC(=O)c4ccc5c(c4)OCO5)ccc(=O)n2C3)cc1 | -9.6%
CCc1ccccc1NC(=O)N1CC(c2nnc(-c3ccncc3)o2)C2(CCOCC2)C1 (stereo not given) | -13.3%
CCCN(Cc1nccn1C)C(=O)c1cccc(C2CCNC2)c1 (stereo not given) | 15.0%
SMILES | Pf Dd2 inh
C=CCc1ccccc1OCCN(C)Cc1ccc(S(C)(=O)=O)cc1 | -14.1%
CCOC(=O)c1c(C)oc2nc(C)nc(NCCc3ccc(Cl)cc3)c12 | -17.9%
Cc1nn(CC(=O)N2CCN(c3ccccc3F)CC2)c(=O)c2nc(C(C)C)sc12 | -21.1%
Cc1cccnc1CN1CCN(C(=O)C2CC3(CCNCC3)CN2C)CC1 (stereo not given) | 9.8%
CCCn1c(C)cnc1C1CCN(S(=O)(=O)c2cc(OC)ccc2OC)C1 (stereo not given) | 3.55µM*
Cc1ccccc1C(=O)N(C)Cc1cccc(C(F)(F)F)c1 | 14.1µM*
CC(=O)Nc1ccc(NC(=O)c2cc(-c3ccncc3)cn2Cc2ccccc2C)cc1 | 3.16µM*
CCC(NC(=O)c1cc(OC)ccc1OC1CCN(C(C)=O)CC1)c1ccc(F)cc1 (stereo not given) | -0.5%
O=C(Cc1c[nH]c2ncc(-c3cccnc3)cc12)NC1CC1 | i
CC1(c2ccccc2)N(Cc2cccnc2)C(=O)OC12CCN(C(=O)Cc1ccc3c(c1)OCO3)CC2 (stereo not given) | i
COCC(=O)N(C1CCOCC1)C1CCN(C(=O)c2cccc(C)c2)CC1 | -24.6%
Cc1ccc(Cl)cc1Nc1nn2c(=O)c3ccc(C(=O)NC4CCC(C)CC4)cc3nc2s1 (stereo not given) | -9.2%
Cc1cccc(NC(=O)CSc2nc(-c3cccc(C)c3)nc3c2Cc2c(CO)cnc(C)c2O3)c1 | 8.91µM*
Cc1ccc(O)c(NC(=O)c2noc3c2CCCCC3)c1 | 4.47µM*
COc1ccc(-c2nc3c(c(SCC(=O)Nc4ccccc4OC)n2)Cc2cccc(C)c2O3)cc1 | 11.2µM*
COc1ccc(Cc2nc3nccc(-c4ccc5c(c4)OCCCO5)n3n2)cc1 | -6.5%
CCC(=O)Nc1cccc(C2OC(=O)N(Cc3ccc(C)cc3)C2C(=O)NCCOC)c1 (stereo not given) | i
O=C(c1ccc2c(c1)N(Cc1ccc(Cl)cc1)C(=O)c1ccccc1S2=O)N1CCCCC1 (stereo not given) | -11.4%
Cc1cccc(OCC2(CNC(=O)c3ccc(F)cc3)C[C@@H](O)[C@@H](O)C2)n1 (stereo not given in full) | i
CN(C)C(=O)c1cccnc1CCC1COc2ccccc2O1 (stereo not given) | -1.1%
CC(=O)N1CCC(Cc2ccc(C(=O)N(C)Cc3cccnc3)cc2)CC1 | -13.9%
O=C1NCCCCCCN(Cc2ccncc2)[C@@H]2CN(Cc3cccnc3)CC[C@H]12 | -18.8%
CC(O)c1cc2n(n1)CCN(C(=O)C1(c3ccc(Cl)cc3)CCC1)C2 (stereo not given) | -10.1%
CCOc1ccc2c(n1)CCN(C(=O)Nc1cc(C)ccc1C)C2 | -15.4%
O=C1NCCCCCCN(Cc2ccncc2)[C@@H]2CN(S(=O)(=O)Cc3cccc(F)c3)CC[C@H]12 | 8.91µM*
SMILES | Pf Dd2 inh
CCCC(=O)N1CC2(CCCN2CC2CC2)Cc2ccccc21 (stereo not given) | 8.91µM*
C=CCn1nc(C)c(CN2CCC(Oc3ccccc3OC)(C(=O)O)CC2)c1C | 3.5%
CC(C)NC(=O)C1c2ccccc2C(=O)N(Cc2ccco2)C12CCCCC2 (stereo not given) | -14.5%
CC(C)N1CCN(CCN2CC3(CCN(C(=O)CCN)CC3)OC2=O)CC1 | 12.4%
CC(C)C[C@@H](NC(=O)[C@@]1(O)C[C@@H](O)[C@H](O)[C@@H](NS(=O)(=O)c2cccc(C(F)(F)F)c2)C1)C(N)=O | i
C[C@H]1[C@@H]2[C@@H](O)C([C@H](C)C(=O)NCc3cccnc3)CC[C@@]2(C)CC[C@@H]1NC(=O)c1ccc(C#N)cc1 (stereo not given in full) | -5.9%
C[S+](=O)([O-])N1Cc2ccccc2CC2(CCCN(CC3CCNCC3)C2)C1 (stereo not given) | -9.6%
COc1ccc(C)cc1NC(=O)C(=O)NCC1(c2ccccc2)CCCC1 | 14.9%
Clc1ccccc1CSc1nc(NCCc2ccccc2)c2ccccc2n1 | 11.2µM*
COc1ccccc1Cn1c(CNS(=O)(=O)c2ccc(C(C)C)cc2)nc2cccnc21 | i
COC(=O)c1c(NC(=O)COc2c(C)ccc(C)c2C)sc2c1CCC(C)C2 (stereo not given) | 26.3%
CC1=C[C@@H](CN2CCC(C(N)=O)CC2)[C@H](C(C)C)C[C@H]1Cc1nnc(-c2cccnc2)o1 | i
CCC(C)NC(=O)CCSc1nc(-c2ccc(OC)cc2)cc(C(F)(F)F)n1 (stereo not given) | 11.2µM*
CC(C)(C)n1cc(-c2cc(C(=O)N3C[C@H]4CC[C@H]3C4)c3ccccc3n2)cn1 | -23.2%
COc1ccccc1-c1cc(-c2ccc(=O)[nH]c2)c2cncn2c1 | 15.2%[44.1 µM]
CC(NC(=O)c1ccc2nc(CCc3ccccc3)oc2c1)c1ccccc1 (stereo not given) | -21.7%
O=S(=O)(c1cccc(F)c1)N1CCC(OC2CCN(Cc3ccccc3)CC2)CC1 | 2.82µM*
CC(=O)N(Cc1cccnc1)c1nc2ccc(F)cc2s1 | 7.0%
CC1=C(c2ccc(C)c(C)c2)S(=O)(=O)N=C1N1CCC(C(=O)Nc2ccc(Cl)cc2)CC1 | i
